The nature of assay [1]: ATG_CRE_CIS: Attagene CIS-FACTORIAL HepG2 Assay for human cAMP Responsive Element (CRE) binding protein 3 (AID 2282926). Particulars: HepG2 CRE cis-reporter, Attagene multiplexed mRNA; actives raise or lower the signal. An outline of the steps: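 Capillary electrophoresis of 6-FAM-labelled, HpaI-digested PCR products quantified reporter transcripts. These came from HepG2 transiently transfected with cis-element reporters and exposed to test chemicals for 24 hours, with DMSO defining baseline activity.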

Assay [2] has as its target CCAAT/enhancer-binding protein beta (Homo sapiens) (UniProt P17676). Briefly: ATG_C_EBP_CIS: Attagene CIS-FACTORIAL HepG2 Assay for human CCAAT/Enhancer Binding Protein (C/EBP) beta (AID 2282927). Conditions: HepG2 Attagene cis-factorial transcription factor reporter; actives raise or lower the signal. An outline of the steps: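 Endogenous C/EBPb-driven reporter transcripts measured in transfected human HepG2 cells at 24 h via RT-PCR and capillary electrophoresis of labelled fragments. Activity fitted in both directions relative to DMSO baseline.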

Assay [3] in a line: APR_HepG2_StressKinase_72hr: Apredica 72-hour HepG2 Assay for Stress Kinase (AID 2282921). Conditions: HepG2 stress kinase (phospho-c-Jun) imaging, actives raise or lower the signal. An outline of the steps:
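After a 72 h compound treatment spanning 0.39 to 200 uM, formaldehyde-fixed cells are labelled for phosphorylated c-Jun and nuclei, imaged by automated fluorescence microscopy, and activity is fitted in both directions relative to DMSO controls.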

Assay [4] can be described thus: APR_HepG2_StressKinase_24hr: Apredica 24-hour HepG2 Assay for Stress Kinase (AID 2282922). Particulars: HepG2 stress kinase (phospho-c-Jun) imaging, actives raise or lower the signal. An outline of the steps:
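High-content imaging of phospho-c-Jun immunofluorescence in fixed, permeabilized HepG2 cells after 24 h dosing. Ten concentrations, 0.39 to 200 uM, run in duplicate at 0.5% v/v DMSO; gain or loss of signal versus DMSO.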

Assay [5] in a line: APR_HepG2_NuclearSize_72hr: Apredica 72-hour HepG2 Assay for Nuclear Size (AID 2282925). Particulars: high-content imaging, actives raise or lower the signal. An outline of the steps: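 Nuclear size was read by high-content imaging of Hoechst 33342 stain after formaldehyde fixation. Compounds ran 72 h on HepG2 at 0.39 to 200 uM, with final DMSO 0.5% v/v. Curves fitted both directions relative to DMSO control.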

The nature of assay [6]: ATG_CMV_CIS: Attagene CIS-FACTORIAL HepG2 Assay for human CMV (Internal Marker) (AID 2282928).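 Also: endpoint acts as a background internal control marker rather than a target.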 Particulars: HepG2 CMV promoter reporter, transcription factor profiling; actives raise or lower the signal. An outline of the steps:
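Fluorescence intensity of RT-PCR-derived reporter fragments, resolved by capillary electrophoresis, gives the signal. HepG2 liver cells bearing transfected cis-element reporters were treated 24 h; activity in either direction was fit relative to DMSO-treated controls.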

Assay [7] is described as follows: APR_HepG2_MitoticArrest_72hr: Apredica 72-hour HepG2 Assay for Mitotic Arrest (AID 2282918). Particulars: high-content imaging, actives raise or lower the signal. The method in brief: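 HepG2 cells were exposed for 72 hr to compound at 0.39–200 uM (10 concentrations, duplicate) in 0.5% v/v DMSO, fixed in 3.7% formaldehyde, immunostained for phospho-histone H3 with Hoechst 33342 and imaged by high-content fluorescence; bidirectional fits versus DMSO.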

The nature of assay [8]: APR_HepG2_MicrotubuleCSK_72hr: Apredica 72-hour HepG2 Assay for Microtubule CSK Stabilty (AID 2282919). Particulars: HepG2 microtubule cytoskeleton, high-content imaging, actives raise or lower the signal. An outline of the steps:
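High-content imaging of alpha-tubulin staining in fixed HepG2 cells after 72 hr treatment with ten concentrations from 0.39 to 200 uM (0.5% DMSO). Fitting was bidirectional against DMSO; taxol served as positive control.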

The nature of assay [9]: APR_HepG2_MitoMass_72hr: Apredica 72-hour HepG2 Assay for Mitochondrial Mass (AID 2282924).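 Also: MitoTracker Red CMXRos stain intensity per cell imaged as mitochondrial mass.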 Particulars: high-content imaging, actives raise or lower the signal. An outline of the steps:
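Readout is imaged MitoTracker Red (250 nM, 30 min, pre-fixation) signal, fitted bidirectionally against DMSO baseline. Human HepG2 liver cells received compound 0.39–200 uM in duplicate for 72 hr, final DMSO 0.5%.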

The nature of assay [10]: APR_HepG2_p53Act_72hr: Apredica 72-hour HepG2 Assay for p53 Activation (AID 2282923).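 Also: average cellular p53 protein immunofluorescence intensity in HepG2 cells.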 Particulars: high-content imaging, actives raise or lower the signal. On the procedure:
APR_HepG2_72hr is a cell-based, multiplexed-readout assay that uses HepG2, a human liver cell line, with measurements taken at 72 hours after chemical dosing in a 384-well plate.APR_HepG2_p53Act_72hr is one of 10 assay component(s) measured or calculated from the APR_HepG2_72hr assay. It is designed to make measurements of dna content, a form of viability reporter, as detected with fluorescence intensity signals by HCS Fluorescent Imaging technology.Data from the assay component APR_HepG2_p53Act_72hr was analyzed into 1 assay endpoint. This assay endpoint, APR_HepG2_p53Act_72hr, was analyzed with bidirectional fitting relative to DMSO as the negative control and baseline of activity. Using a type of viability reporter, measures of protein for gain or loss-of-signal activity can be used to understand the signaling at the pathway-level as they relate to the gene TP53. Furthermore, this assay endpoint can be referred to as a primary readout, because this assay has produced multiple assay endpoints where this one serves a signaling function. To generalize the intended target to other relatable targets, this assay endpoint is annotated to the dna binding intended target family, where the subfamily is tumor suppressor.
Cells were treated with dimethyl sulfoxide (DMSO) as a solvent control at a final concentration of 0.5% v/v or with compounds in DMSO with a resulting final DMSO concentration of 0.5% v/v. Compound treatment was done at concentrations of 0.39, 0.78, 1.56, 3.12, 6.24, 12.5, 25, 50, 100, and 200 uM in duplicate on each plate. Cells were treated with compounds for 1, 24, or 72 hr. Carbonyl […] m-chloro-phenylhydrazone (CCCP) and taxol were used as positive controls for mitochondrial function and cytoskeletal stability, respectively; DMSO served as the negative control for this experiment. Cells were fixed by the direct addition of 50 uL formaldehyde in Hank's Balanced Salt Solution (HBSS) to a final concentration of 3.7%. After incubation in the fixation medium for 30 min at room temperature (293-298 K), cells were rinsed twice with HBSS and treated with cell permeabilization buffer (16 uL of 0.5% Triton X-100) for 10 min at room temperature (293-298 K) before labeling. For mitochondrial membrane potential and mitochondrial measurements, pre-fixed cells were incubated with 50 uL of MitoTracker Red CMXRos (Invitrogen) at a concentration of 250 nM for 30 min before fixation. In the remaining cases, post-fixed cells were labeled by incubation with a multiplexed mixture of primary antibodies in HBSS for 60 min at room temperature (293-298 K) to detect immunoreactivity of c-Jun (1:500), phospho-histone H3 (1:100), phospho-histone H2A.x (1:200), p53 (1:400), alpha-tubulin (1:200) and Hoechst 33342 (2 ug/mL). […]

Values joined by “and” are separate entries in the source; they are usually repeats but may differ in a detail not shown here. Identical values can stand only once. A structure can be active in one record and inactive in another. Active and inactive are the calls of the source. The calls were made as follows: active = hit-call score of the fitted dose curve at least 0.9, where 1 is the maximum; inactive = score below 0.9.

Sequence of CCAAT/enhancer-binding protein beta (Homo sapiens) (P17676 whole entry, looked up, the tested form may be a part): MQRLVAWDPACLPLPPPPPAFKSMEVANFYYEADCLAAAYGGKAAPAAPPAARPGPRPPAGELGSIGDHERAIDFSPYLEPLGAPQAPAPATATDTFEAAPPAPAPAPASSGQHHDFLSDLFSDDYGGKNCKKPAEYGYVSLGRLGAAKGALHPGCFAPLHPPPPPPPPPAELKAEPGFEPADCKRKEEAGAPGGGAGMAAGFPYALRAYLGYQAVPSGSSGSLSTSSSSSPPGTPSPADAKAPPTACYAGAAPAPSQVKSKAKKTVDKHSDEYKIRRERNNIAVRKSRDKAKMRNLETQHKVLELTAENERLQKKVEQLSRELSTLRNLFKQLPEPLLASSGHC

As for `CCOC(=O)CN[C@@H](C(=O)N1CC[C@H]1C(=O)NCc1ccc(/C(N)=N/O)cc1)C1CCCCC1`, the result in assay [1] and in [2] was inactive.
For the molecule `O=C(Nc1cccc([N+](=O)[O-])c1)c1cc2ccccc2cc1O`, the molecule was classed as inactive in [1].
Take `O=C1OC2(c3ccccc31)c1cc(I)c(O)c(I)c1Oc1c2cc(I)c(O)c1I`: the result in assay [1] was inactive.
As to `CCCCC(CC)C(=O)O` (stereo not given), the outcome in assay [3], in [4], in assay [5], in [1] and in assay [2] was inactive.
With `CC(C)(C)c1ccc(O)c(O)c1`, the AC50 in assay [1] was 47.8 µM (active) and 181 µM (active); in assay [6] it was 64.9 µM (active) [middle of 4 runs]. Besides, the outcome in assay [1], in assay [2] and in [6] was inactive.
In the case of `CCCCCCCCCCCCOS(=O)(=O)O`, the molecule was classed as inactive in assay [7], in assay [8], in [3], in assay [4], in assay [9] and in assay [5].
Regarding `O=C(OC(=O)C(F)(F)C(F)(F)F)C(F)(F)C(F)(F)F`, in assay [1], the result was inactive.
On the same count and under the same terms, the value for `Cc1ccc(C)c(S(=O)(=O)O)c1` was “inactive”.
`N=C(N)c1ccc(OCCCCCOc2ccc(C(=N)N)cc2)cc1`: the half-maximal activity concentration (AC50) in assay [7] was 21.6 µM (active); in assay [9], 11.3 µM (active); in [5], 45.5 µM (active); in assay [6], 781 nM (active). Besides, the molecule was classed as inactive in assay [8], in [3], in assay [4] and in assay [1].
As to `CN(C)c1ccc(C(=C2C=CC(=[N+](C)C)C=C2)c2ccccc2)cc1`, the AC50 in [1] is 2.56 µM (active). Moreover, the molecule was classed as inactive in assay [1], in assay [2] and in [6].
`CCOC=O`: the call in [1] was inactive.
For the molecule `CS(=O)(=O)c1ccc([C@@H](CC2CCCC2)C(=O)Nc2cnccn2)cc1Cl`, the outcome in assay [7], in [3], in assay [4], in assay [10], in [9] and in assay [2] was inactive. The AC50 in [6] was 136000 nM (active).
Regarding `Cn1sccc1=O`, the half-maximal activity concentration (AC50) in assay [1] is 154 µM (active).
As to `NCc1cccc(CN)c1`, in [1], the molecule was called inactive.
For the molecule `O=C(c1ccccc1)c1ccccc1`, the outcome in [7], in assay [3], in [4], in [9], in [1] and in assay [6] was inactive. Moreover, the AC50 in assay [10] is 0.304 µM (active).
Turning to `C[N+](C)(CCCNS(=O)(=O)CCC(F)(F)C(F)(F)C(F)(F)C(F)(F)C(F)(F)C(F)(F)F)CC(=O)[O-]`, the molecule was classed as inactive in assay [1] and in [2].
`CCCCCCCCC(C)=O`: the outcome in assay [1] and in [2] was inactive.
Consider `O=C1NS(=O)(=O)c2ccccc21`, for which the outcome in assay [7], in assay [8], in assay [9], in assay [5], in assay [1] and in assay [6] was inactive.
As to `CN(Cc1cnc2nc(N)nc(N)c2n1)c1ccc(C(=O)N[C@@H](CCC(=O)O)C(=O)O)cc1`, the call in assay [7], in [8], in [3], in [4], in assay [9] and in [5] was inactive. The call in assay [1], in assay [2] and in assay [6] was inactive.
